Assay results as given in article PMC7819943, “Rice protein-binding microarrays: a tool to detect cis-acting elements near promoter regions in rice”.
Over roughly 68,000 sequences, “fluorescence intensity (a.u.)” has its median near 9,100; the highest 2% begin near 16,000. The sample holds the highest values, similar sequences and a random draw of the others, so the mix is not that of the screen.

What follows are sequences tested against OsWRKY34 (Oryza sativa, UniProt Q0JBA9 1-250) (assay: protein-binding microarray (RPBM); PBS, 2% BSA, 51.3 ng/ul salmon testes DNA, 50 uM zinc acetate, 200 nM TF, 25 C, 1 h; high values mean tight binding). Conditions: protein: recombinant; tags: N-terminal polyhistidine and DsRed monomer fusion (pET32a); label: CyDye5-dUTP incorporated in the synthesized complementary strand; 3' TTTTT single-stranded linker to array surface; dsDNA, one strand shown.
Chain of OsWRKY34 (Q0JBA9 entry or part of it): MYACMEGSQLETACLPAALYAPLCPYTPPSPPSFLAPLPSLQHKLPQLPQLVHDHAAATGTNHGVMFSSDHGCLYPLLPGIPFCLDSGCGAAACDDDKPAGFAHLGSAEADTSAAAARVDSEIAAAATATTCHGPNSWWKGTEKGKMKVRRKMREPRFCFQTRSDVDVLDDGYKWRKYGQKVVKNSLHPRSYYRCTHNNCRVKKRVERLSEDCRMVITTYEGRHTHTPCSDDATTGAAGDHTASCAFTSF
Summary of the method: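 A custom Agilent array was converted to double-stranded form by primer extension with Cy5-dUTP and blocked with 2% BSA. Protein at 200 nM in PBS with 2% BSA, salmon testes DNA and 50 µM zinc acetate was applied for 1 h at 25 °C, followed by washing. The proteins were polyhistidine–DsRed N-terminal fusions of transcription factors, expressed in E. coli BL21-CodonPlus and Ni–NTA-purified. The binding signal is per-feature fluorescence intensity (arbitrary units) from an Axon 4000B scanner.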
With “TTTCTTTGTTGTCTCACTTTCCCTTTTTCCACTTCTTTTTCGGAGTCACCTAGTGCAG” the binding signal was 11700 fluorescence intensity (a.u.).
In the case of “TCAAAGGTTGGTTTGATTTGTTGCTATTTGTTGGTTTGATCGGAGTCACCTAGTGCAG”, the binding signal is reported as 8630 fluorescence intensity (a.u.).
“AAAACACCAAATTAGTTTTATTAAAACTAACTTTCAAATACGGAGTCACCTAGTGCAG” was tested, and the binding signal was 11900 fluorescence intensity (a.u.).
In the case of “TTGTCTCACCACTGCTTCGCATCCTCCGCCGCCGCCTCACCGGAGTCACCTAGTGCAG”, the binding signal is reported as 11000 fluorescence intensity (a.u.).
In the case of “ATTTTGTGTTTTTGTGGTGGTAATATTGTTTTTGAGTTCTCGGAGTCACCTAGTGCAG”, the binding signal is reported as 9700 fluorescence intensity (a.u.).
In the case of “GTTGTCTAGTGCTTGCTATTCTTCTACTAGTAGTATTATACGGAGTCACCTAGTGCAG”, the binding signal is reported as 9570 fluorescence intensity (a.u.).
In the case of “TTCTCTACATTGTTCATTTAGTATTTTTTTCTTTTCATTTCGGAGTCACCTAGTGCAG”, the binding signal is reported as 10700 fluorescence intensity (a.u.).
In the case of “TGAATTGGGAAATTTCGGTGTTTTTTTTCTTCTTTTTTTTCGGAGTCACCTAGTGCAG”, the binding signal is reported as 8740 fluorescence intensity (a.u.).
With “AGCAAATTCCTTTATGTTTTTTCTTATGTCTTCTCCAGCTCGGAGTCACCTAGTGCAG” the binding signal was 9040 fluorescence intensity (a.u.).
With “ATATATATATATATATATATATATATATATACACACACACCGGAGTCACCTAGTGCAG” the binding signal was 22200 fluorescence intensity (a.u.).
With “GCAACCACTGTCTCGCTCTCCGCCGCCATCGCCGCCGCCGCGGAGTCACCTAGTGCAG” the binding signal was 10500 fluorescence intensity (a.u.).
In the case of “ATTTTTTTGGGCGCGGGTTGGAGCCGGTTTGACTAAAAGGCGGAGTCACCTAGTGCAG”, the binding signal is reported as 8310 fluorescence intensity (a.u.).
With “GATTGACTTGCCAAACATTTTACATGCGTTTATTGTACCACGGAGTCACCTAGTGCAG” the binding signal was 9920 fluorescence intensity (a.u.).
“CTCCTGGCAACCCCATGCACTGCTTTTGCTGCCCTTAAGTCGGAGTCACCTAGTGCAG” was tested, and the binding signal was 8620 fluorescence intensity (a.u.).
In the case of “AAATATACAACTCTTGGACGCCCTTACATCTCTCCATTGTCGGAGTCACCTAGTGCAG”, the binding signal is reported as 8230 fluorescence intensity (a.u.).
With “AGCCACCTTGTCGTTTTCCGCTCCTCACCTGCTCAACTTCCGGAGTCACCTAGTGCAG” the binding signal was 9800 fluorescence intensity (a.u.).
“AGAGGTTTGGGGTTGGTTCATCTCGCGGGCTTGGGCGGCGCGGAGTCACCTAGTGCAG” was tested, and the binding signal was 14400 fluorescence intensity (a.u.).
“GGTTTGGAGGCGGAGGTGGCGCTGGAGGAGGCGGCGGTCTCGGAGTCACCTAGTGCAG” was tested, and the binding signal was 9970 fluorescence intensity (a.u.).
“GTGCGCGTTCTTGGTGTTATGGAGGCGGGTCTCGGCGGGGCGGAGTCACCTAGTGCAG” was tested, and the binding signal was 17600 fluorescence intensity (a.u.).
In the case of “GGTTTGGTTGGGGTTTAGGTCTCGGGGCGGCGCGGAGGCGCGGAGTCACCTAGTGCAG”, the binding signal is reported as 17700 fluorescence intensity (a.u.).
“ACACACCGCGGGTTGGAGGAGGAGGAGGAGGAGGTAGGGGCGGAGTCACCTAGTGCAG” was tested, and the binding signal was 10500 fluorescence intensity (a.u.).
In the case of “GTTTGATTTGGTGAGGCGGGCGGTGTGCGCGTGGTGGTCTCGGAGTCACCTAGTGCAG”, the binding signal is reported as 8680 fluorescence intensity (a.u.).
In the case of “CTTGGAGGTGGTTCAGGTGGAGGCGGCGGTCTCGGAGGTGCGGAGTCACCTAGTGCAG”, the binding signal is reported as 9240 fluorescence intensity (a.u.).
For “TACGGGTTAGGGTTTGGGGTTGGGGTCAAGGTAGGAGGGGCGGAGTCACCTAGTGCAG”, the binding signal was 22500 fluorescence intensity (a.u.).
For “CGGCGGGTTAGGGTTTGGGGTTGGGGTAAGGATAGGAGGGCGGAGTCACCTAGTGCAG”, the binding signal was 14200 fluorescence intensity (a.u.).
With “GCCTCGACATGCGCGTCCGATTTATCCCCTTTTTTTTTTTCGGAGTCACCTAGTGCAG” the binding signal was 8470 fluorescence intensity (a.u.).
With “CATGCCAGGTGTTGGGCCTCATCGTCGGCCGCTTAGTATCCGGAGTCACCTAGTGCAG” the binding signal was 8380 fluorescence intensity (a.u.).
With “TTTTGTCCTTCAACCTGTTGAAGTTGTTTTCAGTTGTTCACGGAGTCACCTAGTGCAG” the binding signal was 11600 fluorescence intensity (a.u.).
“GTCACCAGTGTCCGCCAATAATTTGCACATCTTCTCATATCGGAGTCACCTAGTGCAG” was tested, and the binding signal was 10300 fluorescence intensity (a.u.).
“TGCTTAGTTGCCCTACAACCTTTTTACAGGCTATATTTATCGGAGTCACCTAGTGCAG” was tested, and the binding signal was 8110 fluorescence intensity (a.u.).
For “TAGCTTAATATTTTTTTTCTCGCTAGCTTTATTTAAAATGCGGAGTCACCTAGTGCAG”, the binding signal was 8170 fluorescence intensity (a.u.).
“TATTCACGGCTGCACTTATTTTGGGACGGAGGTAGTATTTCGGAGTCACCTAGTGCAG” was tested, and the binding signal was 8070 fluorescence intensity (a.u.).
“CCCTCCTTCCCTTTTAGTGGGTCTGTTTTCTTGGAGCGCGCGGAGTCACCTAGTGCAG” was tested, and the binding signal was 8600 fluorescence intensity (a.u.).
With “CGCAGAATCACAGTTTTTCTTCATCTCCGGCAAGGGTAATCGGAGTCACCTAGTGCAG” the binding signal was 8960 fluorescence intensity (a.u.).
With “ACGCACCAACCGTCCCTCTTTCGCTCACACTCTTCCTTCCCGGAGTCACCTAGTGCAG” the binding signal was 9700 fluorescence intensity (a.u.).
In the case of “CTTTTCCTGCTTGGTTCGTTACTCCTGTTTAATTATTATTCGGAGTCACCTAGTGCAG”, the binding signal is reported as 14600 fluorescence intensity (a.u.).
In the case of “CAATTGGTTGGGTTTCTTGTGCCTACCTGTGTTTAAGTTCCGGAGTCACCTAGTGCAG”, the binding signal is reported as 9160 fluorescence intensity (a.u.).
For “CGGGGTTTCACTTGGTTTTAATTGTTCCTGTGCTGCGTCGCGGAGTCACCTAGTGCAG”, the binding signal was 18700 fluorescence intensity (a.u.).
In the case of “GTCCCATCACCTTATTTCTCATTTTGATTTACTTTTATCTCGGAGTCACCTAGTGCAG”, the binding signal is reported as 9330 fluorescence intensity (a.u.).
“TTTCTTTTTTTTGCCTACCTTTACTTTACACCAAAAACTGCGGAGTCACCTAGTGCAG” was tested, and the binding signal was 8630 fluorescence intensity (a.u.).
“TACATACTCCTACTCCGTAGTTTGCTGCTTTGTTGGATTCCGGAGTCACCTAGTGCAG” was tested, and the binding signal was 12900 fluorescence intensity (a.u.).
For “ATACCACCTTATATACTTTGCCAAAACCACCTTTTCCAAGCGGAGTCACCTAGTGCAG”, the binding signal was 9040 fluorescence intensity (a.u.).
With “TTGCTCGTATTTTCTCCCCAAAGTCATCAACTTTGATGCTCGGAGTCACCTAGTGCAG” the binding signal was 19000 fluorescence intensity (a.u.).
In the case of “TATAGATAGATACTACCAGGGTTTCCAAACTGTTTTTTTGCGGAGTCACCTAGTGCAG”, the binding signal is reported as 23300 fluorescence intensity (a.u.).
“AGTACTACTACTACTACATACAGCTGCCTTTGCTTAGCTCCGGAGTCACCTAGTGCAG” was tested, and the binding signal was 9580 fluorescence intensity (a.u.).
With “TATTTTTTGCATTTTGCTCCCTGATTTGAACTGTATTTCTCGGAGTCACCTAGTGCAG” the binding signal was 8660 fluorescence intensity (a.u.).
For “GCCTACTCCTACTTGTACATACTTGCTTTTTTTTTTTTTCCGGAGTCACCTAGTGCAG”, the binding signal was 17500 fluorescence intensity (a.u.).
